TrxR1 inh = blocks rat thioredoxin reductase 1 | O89049 | recombinant rTrxR1, NADPH fluorescence consumption, selenite substrate | Potency, µM (series often up to 114 µM), without a hit: top-dose activity change, negative = inhibition, actives largely listed as inhibitors | 390,000 tested, 1% active | AID 588453; note: nearly all actives have a fitted effect of over 65% in size
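Rat TrxR1 (90 nM in the dispensed reagent) was pre-reduced with 400 uM NADPH for 5 min at room temperature, then incubated with compound for 15 min. After 400 uM selenite was added, NADPH fluorescence (Ex 340/Em 450 nm) was followed for 8 min.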
Sfp inh = inhibitors of Bacillus subtilis Sfp phosphopantetheinyl transferase; Q9F4F7; Biochemical Sfp PPTase activity, qHTS; Potency, µM, inactives show largest response in the series, negative = inhibition, most hits filed as inhibitors; 310,000 tested, 3.5% active;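 note: the enzyme is Sfp with the accession as filed and its product quenches rhodamine fluorescence; 0% = enzyme reaction without inhibitor and -100% = no enzyme wells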
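Step 1, compound plus 15 nM Sfp-PPTase, 15 min, room temperature. Step 2, add rhodamine-CoA (5 uM) and BHQ-2-YbbR (12.5 uM). Step 3, read 525/598 nm fluorescence at 0 and 30 min.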
PLK1 PBD block = blocks phosphopeptide binding to human PLK1 polo-box domain. P53350. Plk1 PBD binding of FITC phosphopeptide, fluorescence polarization. Potency, µM, without a hit: max response, negative = inhibition, usual class: inhibitors. 360,000 tested, 2.8% active. AID 720504; note: series mostly up to about 57 µM; nearly all actives have a fitted effect of over 65% in size
TrxR1 substrate = rat thioredoxin reductase 1 substrate activity; O89049; purified TrxR1 substrate turnover, NADPH consumption readout; Potency, µM (series often up to 114 µM), for the others: at the top dose activity change, negative = substrate turnover; 390,000 tested, 0.01% active; note: nearly all actives have a fitted effect of over 50% in size
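Rat TrxR1, dispensed at 90 nM, was prereduced with 400 uM NADPH (final) for 5 min at ~22 deg C, then incubated with compound 15 min before 400 uM selenite. A first-read NADPH fluorescence drop versus no-compound background flagged substrates.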
VDR inhibitor = inhibitors of human vitamin D receptor. P11473. VDR-SRC2-3 peptide fluorescence polarization, 2 h. Potency, µM, for inactives: max response, negative = inhibition, usual class: inhibitors. 400,000 tested, 0.93% active. AID 504847
Target sequence (P11473 whole entry, looked up): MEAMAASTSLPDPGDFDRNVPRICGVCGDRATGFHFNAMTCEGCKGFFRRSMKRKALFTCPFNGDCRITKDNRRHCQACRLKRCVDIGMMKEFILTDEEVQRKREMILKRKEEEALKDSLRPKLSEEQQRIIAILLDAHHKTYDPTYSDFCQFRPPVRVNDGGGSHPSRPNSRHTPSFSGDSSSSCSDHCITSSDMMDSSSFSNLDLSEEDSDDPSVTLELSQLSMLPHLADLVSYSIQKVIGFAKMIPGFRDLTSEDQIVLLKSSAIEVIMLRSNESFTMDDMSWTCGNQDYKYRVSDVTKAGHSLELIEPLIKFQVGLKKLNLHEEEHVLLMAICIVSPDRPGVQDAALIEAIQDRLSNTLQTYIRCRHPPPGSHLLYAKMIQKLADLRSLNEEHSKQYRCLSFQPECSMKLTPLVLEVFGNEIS
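Signal is fluorescence polarization, reporting how far test compounds block the interaction of VDR with the SRC2-3 coregulator peptide after a 2 h room-temperature incubation.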
IDH1 R132H inh = blocks human mutant IDH1 R132H enzyme; 390,000 tested, 0.093% active; Potency, µM (series often up to 76.6 µM), for the others: at the highest dose activity change, negative = inhibition, most hits filed as inhibitors; IDH1-R132H enzyme, NADPH consumption, diaphorase/resazurin fluorescence; O75874; AID 602179; note: nearly all actives have a fitted effect of over 65% in size
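IDH1-R132H (0.5 ug/mL) preincubated 30 min with compound, then NADPH (0.016 mM) and alpha-KG (2 mM) added; 80 min at RT, pH 7.5. Remaining NADPH coupled via diaphorase/resazurin to fluorescence (540/590 nm); concentration-response curves normalized to no-enzyme control.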
An asterisk follows results filed as active; ? = inconclusive; · = no result shown; ! = a repeat was not active; [ ] = dose if it differs, or a comment. In the library only some 5.2% were active in any assay of this set; here they are far more common. Calls come from the whole dose curve; as a rule, active = well fitted curve in the direction sought with a large enough effect; inconclusive = small, poorly fitted or top-dose-only effect, or another doubt; inactive = no such curve, though single readings can be large; an effect the other way counts as inactive or inconclusive. Unless noted, % is set by controls: 0 for no effect and ±100 for the full control effect; potency is the fitted concentration of half-maximal effect.

SMILES | TrxR1 inh | Sfp inh | PLK1 PBD block | TrxR1 substrate | VDR inhibitor | IDH1 R132H inh
CC1=NNC(=O)C1C(c1ccc(F)cc1)C(C#N)C#N (stereo not given) | ? | · | 30µM* | -4% | ? | 0%
N[C@H](CP(=O)(O)O)C(=O)O | · | -8% | · | · | · | ·
CCCN1CCCC(c2cccc(O)c2)C1 (stereo not given) | 0% | · | · | · | · | ·
CC[C@@]1(O)C(=O)OCc2c1cc1n(c2=O)Cc2cc3c(NC(=O)CN)cccc3nc2-1 | 10%[57.1 µM] | 56µM* | 1% | 84% | -5% | 4%
CCOc1c(Cl)cc(CNCCc2c[nH]c3ccccc23)cc1OC | 12% | 56µM* | 0% | -1% | 2% | 1%
NC1C=CC=C(C(=O)O)C1 (stereo not given) | 23%[57.1 µM] | -20% | -6% | 6%[57.1 µM] | -12% | 0%
CN1CCCCC1c1cccnc1 (stereo not given) | · | -19% | · | · | 1% | ·
CC(C)CCCC1(C)C=Cc2c(O)c3c(c(CCC(C)C)c2O1)OC12C(CC4CC1C(C)(C)OC2(CCC(C)C(=O)O)C4O)C3=O (stereo not given) | · | -6% | · | · | -13% | ·
O=C(O)c1cccc2c1NC(C(=O)O)C1CC(Sc3ccccc3[N+](=O)[O-])C(Cl)C21 (stereo not given) | ? | 25µM* | 8.4µM* | -5% | -68% | -11%
CCC(=O)OC1(c2ccccc2)CCN(C)CC1C (stereo not given) | 21%[57.1 µM] | -7% | 24µM* | 6%[57.1 µM] | -24% | 1%
Cc1ccc(S(=O)(=O)Nc2ccc3ncccc3c2[N+](=O)[O-])cc1 | 34%[11.4 µM] | · | -4% | 15%[11.4 µM] | -24% | 7%
Cc1nn(C2CCOC(C)(C)C2)c2c1C(c1ccc(OC(C)C)cc1)SCC(=O)N2 (stereo not given) | -2%[57.1 µM] | -25% | -19% | 7%[57.1 µM] | 79µM* | 8%
COc1ccc(C2NCc3ccccc3-n3cccc32)cc1 (stereo not given) | 14% | -6% | 2% | 2% | -5% | -7%
O=C(O)CCCCC1SCC2NC(=O)NC21 (stereo not given) | 7% | 14% | -11% | -1% | 6% | -14%
CN1C(=O)/C(=C/c2cccn2-c2ccc3ccccc3c2)C(=O)NC1=S | ? | 56µM* | 0.53µM* | -7% | 45µM* | 4%
C[C@@H]1CO1 | · | 4% | · | · | -3% | ·
C[C@@H]1Cc2c(Cl)cc(C(=O)N[C@@H](Cc3ccccc3)C(=O)O)c(O)c2C(=O)O1 | · | 2% | · | · | 0% | ·
O=c1[nH]c(=S)n(-c2ccccc2)c(O)c1/C=N/N1CCCCC1c1cccnc1 (stereo not given) | -16% | 50µM* | -11% | -6% | 29% | 0%
CC(C)[C@H]1C(=O)N2CCC[C@H]2[C@]2(O)O[C@](NC(=O)[C@@H]3C=C4c5cccc6[nH]cc(c56)C[C@H]4N(C)C3)(C(C)C)C(=O)N12 | ? | 56µM* | ? | 34% | -34% | 10%
COc1ccc(NC(=O)c2c(C)nn(Cc3ccccc3Cl)c2Cl)cc1Cl | 17%[57.1 µM] | -15% | -8% | 9%[57.1 µM] | -25% | -10%
CCCCCCC(C)(C)c1ccc([C@@H]2C[C@H](O)CC[C@@H]2CCCO)c(O)c1 | · | 1% | · | · | -2% | ·
O=C1NC(=O)N(Cc2ccco2)C(=O)/C1=C\c1cccn1CCOc1ccc(Cl)cc1 | 22µM* | 45µM* | 1.9µM* | 2% | -27% | -2%
C=CCN1C(=O)/C(=C/c2ccc(N3CCOCC3)o2)C(=O)NC1=S | ? | -5% | 78% | -11% | -5% | 4%
C[C@@H]1O[C@@H](O[C@H]2CC[C@@H](O[C@H]3[C@H](O)C[C@H](c4ccc5c(c4O)C(=O)C4=C(C5=O)[C@@]5(O)C(=O)C[C@](C)(O[C@H]6CC[C@H](O[C@H]7C=CC(=O)[C@H](C)O7)[C@H](C)O6)C[C@@]5(O)C=C4)O[C@@H]3C)O[C@H]2C)C=CC1=O | · | 5µM* | · | · | 2µM* | ·
CCCCn1c(O)c(C(CC)=NC(C)c2ccccc2)c(=O)[nH]c1=O (stereo not given) | -4%[57.1 µM] | 6% | -9% | 0%[57.1 µM] | -3% | -1%
SMILES | TrxR1 inh | Sfp inh | PLK1 PBD block | TrxR1 substrate | VDR inhibitor | IDH1 R132H inh
O=C1NC(=O)N(c2ccc3c(c2)OCO3)C(=O)/C1=C\c1ccsc1 | ? | 35µM* | 4.7µM* | -11% | ? | -4%
O=[N+]([O-])/C=C/c1c(Cl)cccc1Cl | ? | · | 2.7µM* | 3%[11.4 µM] | 20µM* | 2%
CC(C)[C@@]1(NC(=O)[C@@H]2C[C@@H]3c4cccc5[nH]cc(c45)C[C@H]3N(C)C2)O[C@@]2(O)[C@@H]3CCCN3C(=O)[C@H](Cc3ccccc3)N2C1=O | ? | 79µM*! | 5% | -9%[57.1 µM] | -9% | -2%
O=C(O)COc1ccc(Cl)cc1Cl | 9% | 21% | ? | 1% | -19% | 0%
CCOC(=O)c1c(C)n(C(C)C)c2ccc(OC(=O)c3ccc(N4C(=O)CCC4=O)cc3)cc12 | 4%[57.1 µM] | -7% | -3% | 8%[57.1 µM] | 1% | 14%
CN1Cc2ccccc2[C@@H]2c3cccc4[nH]cc(c34)C[C@H]21 | · | 79µM*! | · | · | 14µM* | ·
C/C(=N\NC(=O)c1ccccc1)c1c(O)n(Cc2ccccc2)c(=O)[nH]c1=O | 4%[57.1 µM] | 1% | 2% | -2%[57.1 µM] | -13% | 0%
Nc1c(Br)cc2c3c(cccc13)-c1ccccc1-2 | 11%[57.1 µM] | · | -21% | -16% | 28µM* | 7%
O=C(O)Cc1cccnc1C(=O)O | · | 16µM* | · | · | -4% | ·
Cc1ccc2cc3c(ccc4ccccc43)c3c2c1CC3 | · | 50µM* | · | · | -2% | ·
O=C1CN=C(c2ccccc2)c2cc(Cl)ccc2N1CC1CC1 | · | 16% | · | · | -24% | ·
CC/C=C\C/C=C\C/C=C\C/C=C\C/C=C\CCCC(=O)NCCc1ccc(O)c(O)c1 | · | -13% | · | · | -15% | ·
CN1C(=O)N(C)C(=O)C2(Cc3c(nc4ccccn4c3=O)N3CCc4ccccc4C32)C1=O (stereo not given) | -11% | 17% | 17µM* | -3% | -10% | 4%
COc1ccc(/C=C/C(=O)N2CC3C[C@@H](C2)Cn2c3cccc2=O)cc1OC | · | -11% | · | · | 0% | ·
COc1ccc(NC(=O)CCn2cnc3onc(-c4ccc(F)cc4)c3c2=O)cc1OC | ? | · | · | -10% | 12% | 13%
CCCCCCCCCCCCCCCCOC[C@@H](COP(=O)([O-])OCC[N+](C)(C)C)OC(C)=O | · | -30% | · | · | -6% | ·
CCN(CC)c1ccc(C=C2C(=O)N(C)C(=S)N(C)C2=O)o1 | -26% | -17% | 35% | -16% | -6% | 2%
Cc1ccc(OCC(=O)N2CCN(Cc3ccc([N+](=O)[O-])cc3)CC2)cc1 | 8% | 89µM* | ? | -7% | -18% | -5%

High-throughput results from PubChem.
